Shown is part of a subset that was picked to be rich in hits.
GIRK2 activator: activators of NPY4-receptor-primed GIRK2 channels, summary, cell-based, HEK293, thallium flux. activation (% efficacy), % for hits at 37.5 µM. HEK293 GIRK2/NPY4 cells, thallium flux fluorescence. G protein-activated inward rectifier potassium channel 2 (Homo sapiens), P48051. AID 1259324, 2017. 34,000 tested, under 10 active;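 active = primary screen hit, no activity in plain HEK293 cells, and in GIRK2-only cells above 5% efficacy rising with concentration; inactive = the rest, including fluorescent compounds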;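 also: efficacy is normalized control-subtracted fluorescence 15 s after thallium addition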
Target sequence (P48051 whole entry, looked up): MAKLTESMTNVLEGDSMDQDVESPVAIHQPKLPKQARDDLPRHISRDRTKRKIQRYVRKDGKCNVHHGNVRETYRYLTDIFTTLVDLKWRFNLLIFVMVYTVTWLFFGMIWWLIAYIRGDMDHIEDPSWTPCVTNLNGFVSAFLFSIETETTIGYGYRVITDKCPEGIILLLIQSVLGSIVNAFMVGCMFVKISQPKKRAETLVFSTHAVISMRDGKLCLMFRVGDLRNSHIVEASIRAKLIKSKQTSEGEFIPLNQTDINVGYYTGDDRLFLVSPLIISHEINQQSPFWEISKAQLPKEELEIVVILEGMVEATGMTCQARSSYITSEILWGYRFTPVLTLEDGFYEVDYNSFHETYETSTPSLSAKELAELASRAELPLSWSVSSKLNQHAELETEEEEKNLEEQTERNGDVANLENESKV
AMPAR-TARP mod: modulators of GluA2-stargazin AMPA receptor complexes, primary screen, cell-based, membrane potential dye; Voltage-dependent calcium channel gamma-2 subunit (Mus musculus) + Glutamate receptor 2 …; HEK293 GluA2+stargazin, membrane potential dye (FDSS), glutamate EC50; hits were called plate by plate, in both directions; calls only at 30 µM; 3.5% of 40,000 active; AID 1259245, 2017;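 active = any of four per-well response measures lying three or more SD from its plate-wide compound average, in either direction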
The depositor's hits bear a star; i = inactive; . = not tested or not shown; + = active, no number.

SMILES	GIRK2 activator	AMPAR-TARP mod
CC12CCC(C(=O)Nc3ccccc3N3CCOCC3)(CC1=O)C2(C)C (centres undefined)	i	i
Cc1cc(C)cc(-n2nnc3c(=O)n(CC(=O)N4CCN(c5ccccc5)CC4)cnc32)c1	.	i
COc1ccc(N(CC(O)CNC(C)C(=O)O)S(=O)(=O)c2ccc(Cl)cc2)cc1 (centres undefined)	i	i
O=C(Nc1ccccc1C(=O)Nc1ccc(F)cc1)c1ccccc1Br	.	i
CCCN1C(=O)/C(=C/c2ccc(N3CCCC3)cc2)NC1=S	.	+
CCOC(=O)N(C)Cc1nc2ccccc2n1Cc1c(F)cccc1Cl	.	+
Cc1ccc(-n2nc3c(c2-n2cccc2)CN(C(=O)c2ccc(F)c(F)c2)C3)cc1	i	i
Cc1cccc(C(=O)N2CCC3(CC2)CC(=O)c2ccccc2O3)c1	.	+
COc1cccc(C(CNC(=O)Cc2cccc3ccccc23)N2CCOCC2)c1 (centres undefined)	.	i
Cc1cccc2sc(N(CCN3CCOCC3)C(=O)c3ccc([N+](=O)[O-])s3)nc12	i	i
CCOC(=O)c1c(NCc2ccc(OC)cc2)c2cccc(Cl)c2[nH]c1=O	.	i
N#C/C(=C\c1ccccc1)c1nc2ccccc2s1	.	i
Cc1ccc(N2CCN(c3ccc(S(=O)(=O)c4ccccc4)nn3)CC2)c(C)c1	i	i
COc1cc(S(=O)(=O)NCc2ccccc2)ccc1I	.	i
O=S(=O)(NCC(O)(c1ccco1)C1CC1)c1ccc(F)c(Cl)c1 (centres undefined)	i	+
O=C(NCc1cccs1)c1coc(NC(=O)c2ccco2)n1	i	+
Cc1cc(NC(=O)c2ccc(N3CCCCC3)nn2)on1	i	+
COc1cn(CC(=O)NC2CCCC2)c(CSc2ccc(C)cc2)cc1=O	i	i
CCOc1cc(C(=O)NCc2ccsc2)cc(OCC)c1OCC	i	i
CNC(=O)CSc1nc(-c2ccccc2)c(NC(=O)CCc2ccccc2)s1	i	+
O=C(COc1ncccn1)NCCNc1cc(-n2cccn2)ncn1	i	.
O=C(Nc1ccc(-n2cnnn2)cc1)c1csc(-c2cnccn2)n1	i	i
O=C(CSc1nc(=O)n(CCCO)c2c1CCC2)N1CCc2ccccc21	i	+
O=C(NCCOc1ccc(-c2ccco2)nn1)c1ccc(Cl)cc1Cl	i	i
Cc1c(C)n2c3c(=O)n(CC(N)=O)c(=O)n(C)c3nc2n1-c1ccc(C(F)(F)F)cc1	.	i
SMILES	GIRK2 activator	AMPAR-TARP mod
Cc1ccc(C(=O)Nc2ccccc2OC(F)F)cc1S(=O)(=O)N1CCCC1	.	i
O=S(=O)(NCC(c1cccs1)N1CCOCC1)c1ccc(Cl)cc1 (centres undefined)	.	i
COc1ccc(-c2nnc(NC(=O)Cc3ccc(SC)cc3)o2)c(OC)c1	.	+
CC(=O)c1ccc(NC(=O)c2ccc(COc3ccccc3)o2)cc1	.	i
Cc1c(C)n2c3c(=O)n(C)c(=O)n(C)c3nc2n1CCCN1CCOCC1	i	+
O=C(NCc1nc(-c2ccccc2)no1)C1CCN(C(=O)Nc2cccs2)CC1	i	i
CCCOc1cn(-c2ccc(F)cc2)nc1C(=O)NCCc1ccccc1	i	i
Cc1cc(N2CCN(c3cccc(Cl)c3)CC2)nc(-n2cc([N+](=O)[O-])cn2)n1	i	i
CCc1ccc(-c2cc3c(=O)n(Cc4nc(-c5ccc(OC)cc5OC)no4)ccn3n2)cc1	i	i
COc1ccc(-c2csc(CN3CCN(C(=O)c4ccc(F)cc4F)CC3)n2)cc1	.	i
Cc1ccc(S(=O)(=O)CCCC(=O)N(Cc2ccccc2)Cc2ccccc2)cc1	i	+
N#Cc1ccsc1NC(=O)CCCS(=O)(=O)c1ccccc1	i	+
O=C(NCCOc1cccc(C(F)(F)F)c1)c1ccc(Cl)c([N+](=O)[O-])c1	i	i
COC(=O)c1ccc(NC(=O)c2nnn(-c3ccccc3)c2C)cc1	i	i
Cc1nnsc1C(=O)N1CCC(CNS(=O)(=O)c2cccnc2)CC1	i	.
O=C(NCC(c1ccco1)N1CCOCC1)C1CC=CCC1 (centres undefined)	i	+
O=C(NCCCn1cccc1)c1c(F)cccc1F	i	+
Cc1ccc(Cl)c2sc(=NC(=O)C3CCN(S(C)(=O)=O)CC3)n(C)c12	i	.
COc1ccc(C(=O)/C=C/c2ccccc2Cl)c(OC)c1	.	i
Cc1cccc(Nc2ccc(N3CCN(C(=O)Cc4c[nH]c5ccccc45)CC3)nn2)n1	i	+

Screens deposited in PubChem BioAssay by several laboratories.
